For assay [1], the target named is Sphingosine kinase 1 (Homo sapiens) (UniProt Q9NYA1). As to conditions: at 1 µM.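 Further: mean SPHK1 inhibition value reported from the GSK PKIS kinase panel screen.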
The target of assay [2] is T1, Sphingosine kinase 2 (Homo sapiens) (UniProt Q9NRA0).
T1 sequence (whole entry): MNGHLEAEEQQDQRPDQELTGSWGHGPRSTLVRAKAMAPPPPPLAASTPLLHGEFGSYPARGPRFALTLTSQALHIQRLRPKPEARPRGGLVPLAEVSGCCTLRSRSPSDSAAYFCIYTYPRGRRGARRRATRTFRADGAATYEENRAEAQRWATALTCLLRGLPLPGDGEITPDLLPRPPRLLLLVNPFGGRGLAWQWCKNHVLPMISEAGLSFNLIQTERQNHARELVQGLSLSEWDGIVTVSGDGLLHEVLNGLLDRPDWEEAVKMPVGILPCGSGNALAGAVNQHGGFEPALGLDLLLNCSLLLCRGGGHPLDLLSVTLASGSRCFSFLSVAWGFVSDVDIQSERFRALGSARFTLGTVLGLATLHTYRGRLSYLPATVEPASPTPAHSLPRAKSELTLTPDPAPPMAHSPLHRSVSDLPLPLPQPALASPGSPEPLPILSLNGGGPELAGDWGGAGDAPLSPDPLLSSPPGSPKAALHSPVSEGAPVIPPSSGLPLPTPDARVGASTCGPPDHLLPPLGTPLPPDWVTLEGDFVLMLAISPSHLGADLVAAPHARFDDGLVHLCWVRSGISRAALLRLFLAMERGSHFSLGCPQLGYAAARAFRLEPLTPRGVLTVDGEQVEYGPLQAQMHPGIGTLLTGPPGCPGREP
To be noted: at 0.1 µM.

Assay [3] addresses T1, Sphingosine kinase 2 (Homo sapiens). To be noted: at 1 µM.
Assay [4] addresses Casein kinase II subunit alpha (Homo sapiens) (UniProt P68400). To be noted: at 0.1 µM.
Assay [5] has the same target. As to conditions: at 1 µM.
Assay [6] has as its target T2, Inhibitor of nuclear factor kappa-B kinase subunit alpha (Homo sapiens) (UniProt O15111).
T2 sequence (whole entry): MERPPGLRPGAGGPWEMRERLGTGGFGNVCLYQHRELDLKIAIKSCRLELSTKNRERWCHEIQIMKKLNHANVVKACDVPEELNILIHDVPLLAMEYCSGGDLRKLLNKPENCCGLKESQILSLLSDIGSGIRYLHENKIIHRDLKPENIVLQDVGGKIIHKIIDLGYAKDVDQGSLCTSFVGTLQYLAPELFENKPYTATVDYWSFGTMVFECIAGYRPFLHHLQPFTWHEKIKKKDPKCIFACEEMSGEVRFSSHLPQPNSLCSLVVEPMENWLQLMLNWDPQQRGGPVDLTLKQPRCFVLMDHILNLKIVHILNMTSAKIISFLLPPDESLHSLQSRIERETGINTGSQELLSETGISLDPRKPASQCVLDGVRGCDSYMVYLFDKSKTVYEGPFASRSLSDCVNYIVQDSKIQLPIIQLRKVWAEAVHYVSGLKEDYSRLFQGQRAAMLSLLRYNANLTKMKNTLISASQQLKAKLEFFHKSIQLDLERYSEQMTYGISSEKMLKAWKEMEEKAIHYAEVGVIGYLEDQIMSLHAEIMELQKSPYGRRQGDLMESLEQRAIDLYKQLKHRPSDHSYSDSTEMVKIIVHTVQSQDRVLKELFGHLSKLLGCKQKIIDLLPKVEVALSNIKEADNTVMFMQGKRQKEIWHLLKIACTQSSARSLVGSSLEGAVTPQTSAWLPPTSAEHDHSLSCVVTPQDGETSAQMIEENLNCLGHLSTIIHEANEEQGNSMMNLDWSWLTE
To be noted: at 0.1 µM.

Assay [7] addresses T2, Inhibitor of nuclear factor kappa-B kinase subunit alpha (Homo sapiens). To be noted: at 1 µM.
Assay [8] has as its target T3, Inhibitor of nuclear factor kappa-B kinase subunit beta (Homo sapiens) (UniProt O14920).
T3 sequence (whole entry): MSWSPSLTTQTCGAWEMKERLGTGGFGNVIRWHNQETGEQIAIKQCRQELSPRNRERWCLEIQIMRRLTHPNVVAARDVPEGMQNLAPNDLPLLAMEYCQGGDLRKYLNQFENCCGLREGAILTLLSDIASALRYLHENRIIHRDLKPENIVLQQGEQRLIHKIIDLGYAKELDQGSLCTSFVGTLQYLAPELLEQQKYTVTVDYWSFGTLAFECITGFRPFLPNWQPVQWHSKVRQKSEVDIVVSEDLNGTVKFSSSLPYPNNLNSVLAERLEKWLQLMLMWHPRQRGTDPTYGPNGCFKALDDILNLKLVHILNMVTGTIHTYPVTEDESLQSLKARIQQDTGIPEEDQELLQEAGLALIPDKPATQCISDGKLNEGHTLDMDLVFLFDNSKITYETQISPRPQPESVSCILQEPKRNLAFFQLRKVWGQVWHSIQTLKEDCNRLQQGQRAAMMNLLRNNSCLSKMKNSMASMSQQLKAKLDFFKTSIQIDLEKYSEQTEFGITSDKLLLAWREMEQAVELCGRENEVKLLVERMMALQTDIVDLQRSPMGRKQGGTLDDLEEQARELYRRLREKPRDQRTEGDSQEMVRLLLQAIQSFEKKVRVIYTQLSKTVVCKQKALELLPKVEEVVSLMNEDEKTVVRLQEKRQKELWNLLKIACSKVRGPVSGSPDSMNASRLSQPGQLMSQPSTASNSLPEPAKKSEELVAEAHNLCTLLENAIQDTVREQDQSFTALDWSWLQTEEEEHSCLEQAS
As to conditions: at 0.1 µM.

For assay [9], the target named is T3, Inhibitor of nuclear factor kappa-B kinase subunit beta (Homo sapiens). As to conditions: at 1 µM.
In assay [10] the target is T4, Inhibitor of nuclear factor kappa-B kinase subunit epsilon (Homo sapiens) (UniProt Q14164).
T4 sequence (whole entry): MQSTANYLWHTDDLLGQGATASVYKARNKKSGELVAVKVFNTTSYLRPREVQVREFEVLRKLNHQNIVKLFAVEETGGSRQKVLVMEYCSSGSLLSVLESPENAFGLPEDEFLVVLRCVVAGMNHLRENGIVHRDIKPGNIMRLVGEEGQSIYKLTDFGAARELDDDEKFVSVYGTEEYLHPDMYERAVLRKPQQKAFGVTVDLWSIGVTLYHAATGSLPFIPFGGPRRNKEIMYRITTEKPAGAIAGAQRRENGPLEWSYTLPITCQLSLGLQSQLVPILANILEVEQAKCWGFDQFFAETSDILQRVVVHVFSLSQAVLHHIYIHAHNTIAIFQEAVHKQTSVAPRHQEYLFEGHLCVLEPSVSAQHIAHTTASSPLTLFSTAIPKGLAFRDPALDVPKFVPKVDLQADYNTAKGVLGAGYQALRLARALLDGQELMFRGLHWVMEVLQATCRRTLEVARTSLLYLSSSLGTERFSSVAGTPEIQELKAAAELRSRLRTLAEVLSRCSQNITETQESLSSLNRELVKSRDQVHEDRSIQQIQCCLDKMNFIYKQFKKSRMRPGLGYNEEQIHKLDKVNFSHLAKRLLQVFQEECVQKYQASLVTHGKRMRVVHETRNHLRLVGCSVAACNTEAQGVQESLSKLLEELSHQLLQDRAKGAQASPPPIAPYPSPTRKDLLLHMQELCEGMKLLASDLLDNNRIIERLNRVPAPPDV
To be noted: at 0.1 µM.

Assay [11] deals with T4, Inhibitor of nuclear factor kappa-B kinase subunit epsilon (Homo sapiens). To be noted: at 1 µM.
The target of assay [12] is T5, Serine/threonine-protein kinase Nek1 (Homo sapiens) (UniProt Q96PY6).
T5 sequence (whole entry): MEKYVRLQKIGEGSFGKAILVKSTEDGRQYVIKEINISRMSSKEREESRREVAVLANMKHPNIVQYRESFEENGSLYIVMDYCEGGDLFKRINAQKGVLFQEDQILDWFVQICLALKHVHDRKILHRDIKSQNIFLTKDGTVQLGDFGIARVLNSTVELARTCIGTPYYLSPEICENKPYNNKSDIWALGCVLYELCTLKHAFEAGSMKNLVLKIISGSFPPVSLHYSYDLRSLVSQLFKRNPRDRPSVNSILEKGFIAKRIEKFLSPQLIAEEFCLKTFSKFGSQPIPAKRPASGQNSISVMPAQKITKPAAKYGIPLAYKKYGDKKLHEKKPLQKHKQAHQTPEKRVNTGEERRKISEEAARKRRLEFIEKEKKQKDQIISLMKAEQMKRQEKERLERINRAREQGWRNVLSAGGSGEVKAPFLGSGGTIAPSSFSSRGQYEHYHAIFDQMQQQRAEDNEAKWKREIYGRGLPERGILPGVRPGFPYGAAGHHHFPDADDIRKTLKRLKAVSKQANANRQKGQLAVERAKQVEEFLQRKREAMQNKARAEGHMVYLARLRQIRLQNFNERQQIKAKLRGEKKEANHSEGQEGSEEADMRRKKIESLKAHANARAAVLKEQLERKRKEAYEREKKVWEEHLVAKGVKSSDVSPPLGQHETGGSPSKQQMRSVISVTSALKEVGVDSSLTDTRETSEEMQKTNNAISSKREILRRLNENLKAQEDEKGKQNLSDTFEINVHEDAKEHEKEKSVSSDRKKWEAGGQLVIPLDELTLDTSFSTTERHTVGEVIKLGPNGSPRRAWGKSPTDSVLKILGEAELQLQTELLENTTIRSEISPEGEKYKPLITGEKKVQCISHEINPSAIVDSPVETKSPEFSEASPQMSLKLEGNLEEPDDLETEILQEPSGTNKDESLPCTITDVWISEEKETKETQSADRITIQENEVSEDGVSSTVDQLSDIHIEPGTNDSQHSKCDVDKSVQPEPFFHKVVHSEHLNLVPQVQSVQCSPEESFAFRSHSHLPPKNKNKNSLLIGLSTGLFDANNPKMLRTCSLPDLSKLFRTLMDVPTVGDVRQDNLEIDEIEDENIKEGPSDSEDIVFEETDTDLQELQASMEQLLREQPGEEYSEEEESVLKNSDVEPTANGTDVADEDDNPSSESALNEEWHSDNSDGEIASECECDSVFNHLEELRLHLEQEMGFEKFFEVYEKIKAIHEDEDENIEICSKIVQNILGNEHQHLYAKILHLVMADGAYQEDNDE
To be noted: at 0.1 µM.

In assay [13] the target is T5, Serine/threonine-protein kinase Nek1 (Homo sapiens). To be noted: at 1 µM.
Assay [14] has as its target T6, Serine/threonine-protein kinase Nek2 (Homo sapiens) (UniProt P51955).
T6 sequence (whole entry): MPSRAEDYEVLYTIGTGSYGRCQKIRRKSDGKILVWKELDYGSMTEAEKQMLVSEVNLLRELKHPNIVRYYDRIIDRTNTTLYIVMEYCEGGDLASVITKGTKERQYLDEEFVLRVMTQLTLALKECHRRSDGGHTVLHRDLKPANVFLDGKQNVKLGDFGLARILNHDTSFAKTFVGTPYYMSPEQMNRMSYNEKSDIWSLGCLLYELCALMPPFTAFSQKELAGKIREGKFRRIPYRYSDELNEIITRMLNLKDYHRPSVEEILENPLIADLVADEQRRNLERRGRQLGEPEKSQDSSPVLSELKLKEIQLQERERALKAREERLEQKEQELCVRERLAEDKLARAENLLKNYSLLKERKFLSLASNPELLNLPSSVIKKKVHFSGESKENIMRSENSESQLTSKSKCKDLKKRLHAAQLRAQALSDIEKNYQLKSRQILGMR
As to conditions: at 0.1 µM.

Assay [15] addresses T6, Serine/threonine-protein kinase Nek2 (Homo sapiens). As to conditions: at 1 µM.
Assay [16] deals with Serine/threonine-protein kinase Nek6 (Homo sapiens) (UniProt Q9HC98). As to conditions: at 0.1 µM.
Chain of Serine/threonine-protein kinase Nek6 (Homo sapiens) (Q9HC98 whole entry): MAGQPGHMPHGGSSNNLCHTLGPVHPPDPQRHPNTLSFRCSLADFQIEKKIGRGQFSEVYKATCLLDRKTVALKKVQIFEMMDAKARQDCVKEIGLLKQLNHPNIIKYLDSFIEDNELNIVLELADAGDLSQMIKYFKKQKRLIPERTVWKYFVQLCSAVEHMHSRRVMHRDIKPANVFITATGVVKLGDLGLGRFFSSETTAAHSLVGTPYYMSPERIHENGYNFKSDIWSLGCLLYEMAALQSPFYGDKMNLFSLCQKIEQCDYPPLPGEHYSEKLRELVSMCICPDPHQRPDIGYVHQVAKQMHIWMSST
Assay [17] shares this target. As to conditions: at 1 µM.
Assay [18] concerns the target Serine/threonine-protein kinase Nek7 (Homo sapiens) (UniProt Q8TDX7). To be noted: at 0.1 µM.
For assay [19] the target is unchanged. As to conditions: at 1 µM.
The target in assay [20] is T7, Serine/threonine-protein kinase Nek9 (Homo sapiens) (UniProt Q8TD19).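 Further: reported value is the mean percent inhibition of NEK9.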
T7 sequence (whole entry): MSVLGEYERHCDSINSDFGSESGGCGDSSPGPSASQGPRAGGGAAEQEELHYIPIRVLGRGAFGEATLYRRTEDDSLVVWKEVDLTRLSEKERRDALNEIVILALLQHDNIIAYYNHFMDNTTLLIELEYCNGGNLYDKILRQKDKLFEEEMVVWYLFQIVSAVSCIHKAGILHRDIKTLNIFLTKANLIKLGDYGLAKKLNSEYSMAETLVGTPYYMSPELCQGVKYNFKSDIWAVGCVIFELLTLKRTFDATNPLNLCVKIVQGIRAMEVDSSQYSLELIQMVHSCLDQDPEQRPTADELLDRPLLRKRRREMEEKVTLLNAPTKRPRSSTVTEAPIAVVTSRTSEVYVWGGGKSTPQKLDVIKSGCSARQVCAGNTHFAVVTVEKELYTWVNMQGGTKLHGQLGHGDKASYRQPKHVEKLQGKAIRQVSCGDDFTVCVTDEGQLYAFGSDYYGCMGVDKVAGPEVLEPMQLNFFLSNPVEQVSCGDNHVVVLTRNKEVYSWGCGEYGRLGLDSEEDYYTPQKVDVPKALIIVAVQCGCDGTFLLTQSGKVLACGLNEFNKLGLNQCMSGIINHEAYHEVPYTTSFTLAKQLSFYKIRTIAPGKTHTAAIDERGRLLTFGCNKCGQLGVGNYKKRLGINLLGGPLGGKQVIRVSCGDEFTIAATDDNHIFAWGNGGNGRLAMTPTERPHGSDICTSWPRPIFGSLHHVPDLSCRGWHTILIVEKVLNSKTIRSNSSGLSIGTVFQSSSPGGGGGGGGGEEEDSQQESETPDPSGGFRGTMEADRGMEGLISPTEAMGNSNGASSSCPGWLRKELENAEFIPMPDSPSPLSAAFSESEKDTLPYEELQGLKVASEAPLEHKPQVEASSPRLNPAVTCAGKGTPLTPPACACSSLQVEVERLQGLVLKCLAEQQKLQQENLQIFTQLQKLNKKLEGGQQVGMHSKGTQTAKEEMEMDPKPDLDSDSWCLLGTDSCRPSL
As to conditions: at 0.1 µM.

Chain of Casein kinase II subunit alpha (Homo sapiens) (P68400 whole entry, looked up): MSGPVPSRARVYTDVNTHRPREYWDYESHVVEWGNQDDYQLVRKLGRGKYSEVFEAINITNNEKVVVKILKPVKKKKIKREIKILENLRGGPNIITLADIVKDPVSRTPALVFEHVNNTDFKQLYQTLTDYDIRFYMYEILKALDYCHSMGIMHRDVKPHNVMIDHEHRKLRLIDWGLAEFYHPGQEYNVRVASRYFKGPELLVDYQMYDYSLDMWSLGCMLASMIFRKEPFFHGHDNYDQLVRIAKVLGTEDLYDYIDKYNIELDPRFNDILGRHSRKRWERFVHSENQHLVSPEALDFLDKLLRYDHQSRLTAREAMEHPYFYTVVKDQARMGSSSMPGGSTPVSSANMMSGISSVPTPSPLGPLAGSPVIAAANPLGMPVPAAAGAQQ
Chain of Serine/threonine-protein kinase Nek7 (Homo sapiens) (Q8TDX7 whole entry, looked up): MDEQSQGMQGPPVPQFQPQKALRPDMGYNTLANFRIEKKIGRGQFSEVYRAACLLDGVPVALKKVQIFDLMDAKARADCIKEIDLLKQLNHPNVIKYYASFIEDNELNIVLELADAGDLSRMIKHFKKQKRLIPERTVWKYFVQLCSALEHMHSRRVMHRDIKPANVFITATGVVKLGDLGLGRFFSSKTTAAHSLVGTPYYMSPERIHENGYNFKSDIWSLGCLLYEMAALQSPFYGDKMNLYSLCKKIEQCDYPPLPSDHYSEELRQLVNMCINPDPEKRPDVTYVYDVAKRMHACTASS
Chain of Sphingosine kinase 1 (Homo sapiens) (Q9NYA1 whole entry): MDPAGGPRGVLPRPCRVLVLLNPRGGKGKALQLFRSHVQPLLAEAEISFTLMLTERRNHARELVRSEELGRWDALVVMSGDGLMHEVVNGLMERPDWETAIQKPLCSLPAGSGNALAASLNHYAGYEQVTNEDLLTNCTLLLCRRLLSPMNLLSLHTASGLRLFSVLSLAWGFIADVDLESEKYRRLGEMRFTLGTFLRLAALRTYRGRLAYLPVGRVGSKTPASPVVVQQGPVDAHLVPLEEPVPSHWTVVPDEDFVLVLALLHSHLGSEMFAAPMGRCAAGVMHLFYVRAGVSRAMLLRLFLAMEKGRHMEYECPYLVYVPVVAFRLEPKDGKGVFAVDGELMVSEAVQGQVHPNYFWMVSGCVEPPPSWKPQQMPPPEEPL

For `NS(=O)(=O)c1ccc(N/N=C2\C(=O)Nc3ccc(C(=O)NCCCn4ccnc4)cc32)cc1`, the inhibition – broadly, the relative decrease from the control value, in per cent – was -2.65% in assay [1]; 0.75% in assay [2]; -2.51% in assay [3]; 6.89% in assay [4]; 21% in [5]; 2.62% in assay [6]. Besides, the inhibition in [7] worked out at 0.02%; in assay [8] it was 12.3%; in [9], 14.7%; in [10], 10.8%; in [11], 26.6%; in [12], 2.1%. Besides, the inhibition is 4.83% in assay [13]; 4.5% in assay [14]; 5.08% in [15]; 2.7% in [16]; 3.62% in assay [17]; 6.31% in assay [18]. Moreover, the inhibition was determined as 5.01% in assay [19] and 9.43% in assay [20].
